Inconclusive results are not listed. A call without a number means that no potency is given here. Active and inactive are the calls of the source. Calls come from the whole dose curve; as a rule, active = well fitted inhibition curve with a large enough effect; inconclusive = small, poorly fitted or top-dose-only effect; inactive = flat fitted curve, though single readings scatter.
Experiments:
Test in all cases: qHTS profiling for inhibitors of Plasmodium falciparum proliferation (AID 504749); note: nearly all actives have a fitted effect of over 60% in size
Details in all cases: P. falciparum in erythrocytes, SYBR Green DNA, 72 h; series mostly up to 28.7 µM
CP269 = system: CP269
Outline: (§1)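 Each compound contacts P. falciparum-infected red blood cells for 72 h at 37 C; lysis buffer (Tris, EDTA, saponin, Triton X, SYBR Green I) is added and fluorescence measured next morning; values normalized to controls.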

CP286 = system: CP286
Outline: as §1

CP291 = system: CP291
Outline: as §1

CP305 = system: CP305
Outline: as §1

CP325 = system: CP325
Outline: as §1

CP335 = system: CP335
Outline: as §1

DFO2036 = system: DFO2036
Outline: as §1

DIV14 = system: DIV14
Outline: as §1

DIV17 = system: DIV17
Outline: as §1

DIV30 = system: DIV30
Outline: as §1

Dd2 = system: Dd2
Outline: as §1

ECU = system: ECU
Outline: as §1

FAB9 = system: FAB9
Outline: as §1

GB4 = system: GB4
Outline: as §1

HB3 = system: HB3
Outline: as §1

ICS = system: ICS
Outline: as §1

JCK = system: JCK
Outline: as §1

CP315 = system: CP315
Outline: as §1

CP329 = system: CP329
Outline: as §1

CP297 = system: CP297
Outline: as §1
Potency is the fitted concentration of half-maximal effect.

SMILES	Potency (CP269)	Potency (CP286)	Potency (CP291)	Potency (CP305)	Potency (CP325)	Potency (CP335)	Potency (DFO2036)	Potency (DIV14)	Potency (DIV17)	Potency (DIV30)	Potency (Dd2)	Potency (ECU)	Potency (FAB9)	Potency (GB4)	Potency (HB3)	Potency (ICS)	Potency (JCK)	Potency (CP315)	Potency (CP329)	Potency (CP297)
O=C(CCCN1CCC(n2c(=O)[nH]c3ccccc32)CC1)c1ccc(F)cc1	1.81 µM (active)	2 µM (active)	6.42 µM (active)	5.1 µM (active)	5.1 µM (active)	1.44 µM (active)	1.58 µM (active)	0.642 µM (active)	0.642 µM (active)	2.56 µM (active)	1 µM (active)	1.78 µM (active)	3.98 µM (active)	0.809 µM (active)	1 µM (active)	0.316 µM (active)	3.55 µM (active)	–	–	–
COc1ccc(C(=O)N2CCCC2=O)cc1	inactive	inactive	–	inactive	inactive	inactive	inactive	inactive	–	inactive	inactive	inactive	inactive	inactive	inactive	inactive	inactive	inactive	inactive	–
C[C@]12C=CC(=O)C=C1CC[C@@H]1[C@@H]2CC[C@@]2(C)[C@H]1CC[C@]2(C)O	–	inactive	–	–	–	inactive	inactive	–	–	16.9 µM (active)	inactive	inactive	inactive	–	inactive	inactive	inactive	–	–	19 µM (active)
Cc1c(Cl)c(=O)oc2cc(OP(=O)(OCCCl)OCCCl)ccc12	12 µM (active)	11.2 µM (active)	7.57 µM (active)	6.75 µM (active)	13.5 µM (active)	–	10 µM (active)	8.49 µM (active)	–	–	–	10 µM (active)	inactive	12 µM (active)	11.2 µM (active)	11.2 µM (active)	–	–	12 µM (active)	12 µM (active)
CC(Cc1ccccc1)NCc1ccccc1Cl (stereo not drawn)	–	inactive	–	inactive	–	–	inactive	–	–	–	12.6 µM (active)	inactive	inactive	–	inactive	–	inactive	inactive	inactive	inactive
C=CCOC(Cn1ccnc1)c1ccc(Cl)cc1Cl (stereo not drawn)	15.1 µM (active)	11.2 µM (active)	12 µM (active)	–	15.1 µM (active)	–	12.6 µM (active)	5.36 µM (active)	8.49 µM (active)	7.57 µM (active)	7.08 µM (active)	3.98 µM (active)	–	4.78 µM (active)	11.2 µM (active)	2.51 µM (active)	–	16.9 µM (active)	–	6.75 µM (active)
OC(c1ccccc1)(c1ccccc1)C1CCNCC1	inactive	inactive	inactive	inactive	inactive	inactive	inactive	–	–	–	inactive	inactive	inactive	inactive	inactive	–	inactive	inactive	inactive	inactive
Nc1ccc(N)cc1	–	inactive	–	–	–	–	–	15.1 µM (active)	15.1 µM (active)	–	inactive	–	–	15.1 µM (active)	inactive	–	inactive	inactive	inactive	–
CN1C(=O)CN=C(c2ccccc2)c2cc([N+](=O)[O-])ccc21	inactive	inactive	inactive	inactive	–	–	inactive	inactive	inactive	inactive	inactive	inactive	inactive	inactive	–	inactive	inactive	inactive	inactive	inactive
O=C1NCN(c2ccccc2)C12CCN(CCCOc1ccc(F)cc1)CC2	–	12.6 µM (active)	–	–	–	–	–	8.49 µM (active)	–	–	8.91 µM (active)	inactive	inactive	6.75 µM (active)	inactive	–	inactive	inactive	inactive	12 µM (active)
CCN(CC)CCOC(=O)C(C)(c1ccccc1)c1ccccc1	–	–	–	–	–	4.78 µM (active)	–	–	6.01 µM (active)	–	0.0891 µM (active)	–	inactive	–	inactive	–	inactive	inactive	–	–
ClC1=C(Cl)C2(Cl)C(CBr)CC1(Cl)C2(Cl)Cl (stereo not drawn)	inactive	inactive	inactive	inactive	inactive	–	inactive	inactive	inactive	inactive	inactive	inactive	inactive	inactive	inactive	–	inactive	inactive	inactive	inactive

From PubChem BioAssay (NCATS)
